# The panel holds about 79,000 compounds, 15% with a hit somewhere; the sample as a whole holds those more often. Values without a mark were called inactive. Active and inactive are the calls of the source. No stated cut-off is given here; in the data, active means growth inhibition above about 70%; inactive means the rest.
# Tests used:
# [1] = NCI Yeast Anticancer Drug Screen. Data for the rad50 strain (AID 155);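 further: 0% = growth of vehicle-only cultures of the same strain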; settings: S. cerevisiae rad50 strain growth inhibition, stronger effect = higher value
# In short: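 Relative growth inhibition (compound vs vehicle) was measured in yeast with a defined repair-gene alteration.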
# [2] = NCI Yeast Anticancer Drug Screen. Data for the mec2-1 strain (AID 157); settings: S. cerevisiae mec2-1 strain, stronger effect = higher value
# In short: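 mec2-1 yeast strain, carrying an alteration in DNA damage repair or cell cycle control, was exposed to compounds; growth inhibition was measured relative to vehicle-treated controls.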
# [3] = NCI Yeast Anticancer Drug Screen. Data for the sgs1 mgt1 strain (AID 161);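 further: 0% = growth of cultures given vehicle only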; settings: S. cerevisiae sgs1 mgt1 strain, stronger effect = higher value
# In short: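 Growth of a repair-deficient yeast mutant was monitored after compound treatment and expressed as inhibition relative to vehicle-treated cultures.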
# [4] = NCI Yeast Anticancer Drug Screen. Data for the cln2 rad14 strain (AID 165);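 further: 0% = growth equal to vehicle treated cultures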; settings: S. cerevisiae cln2 rad14 strain, stronger effect = higher value
# In short: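 Yeast carrying cln2 and rad14 alterations (cell cycle control and DNA damage repair) were exposed to compounds. Growth inhibition was measured against vehicle-treated controls.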
# [5] = NCI Yeast Anticancer Drug Screen. Data for the bub3 strain (AID 167); settings: S. cerevisiae bub3 mutant strain, stronger effect = higher value
# In short: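 Screening used yeast with an engineered genetic alteration affecting cell cycle control. Compound-exposed cultures were compared with vehicle cultures, and reduced growth was taken as inhibition.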
# [6] = NCI Yeast Anticancer Drug Screen. Data for the mlh1 rad18 strain (AID 175); settings: S. cerevisiae mlh1 rad18 strain growth inhibition, stronger effect = higher value
# In short: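 Growth inhibition of the yeast strain was measured after compound exposure and expressed relative to vehicle-treated controls. The strain carries defined defects in DNA damage repair.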
# [7] = at 5.0 µM (retest, dose inferred, filed as 0.5)
# [8] = at 50.0 µM (retest, dose inferred, filed as 5.0)
Structure (SMILES),"growth inhibition [1, 7]","growth inhibition [1, 8]",growth inhibition ([1]; at 50.0 µM),"growth inhibition [2, 7]","growth inhibition [2, 8]",growth inhibition ([2]; at 50.0 µM),"growth inhibition [3, 7]","growth inhibition [3, 8]",growth inhibition ([3]; at 50.0 µM),"growth inhibition [4, 7]","growth inhibition [4, 8]",growth inhibition ([4]; at 50.0 µM),"growth inhibition [5, 7]","growth inhibition [5, 8]",growth inhibition ([5]; at 50.0 µM),"growth inhibition [6, 7]","growth inhibition [6, 8]",growth inhibition ([6]; at 50.0 µM)
Cc1nc(N)sc1N=Nc1cccc(Cl)c1Cl,-5%,39%,71.5% (active),-8%,56%,50.4%,3%,70% (active),66.2%,0%,4%,53.8%,-2%,23%,75.8% (active),21%,79% (active),84.2% (active)
CC1(C(Cl)(Cl)Cl)C=CC(O)(C#CC2(O)C=CC(C)(C(Cl)(Cl)Cl)C=C2)C=C1 (stereo not given),94% (active),7%,94.5% (active),91% (active),98% (active),98.2% (active),81% (active),-7%,98.3% (active),87% (active),97% (active),95.7% (active),98% (active),97% (active),95.4% (active),93% (active),98% (active),97.8% (active)
CC(C(O)c1ccccc1)C(O)(C(F)(F)F)C(F)(F)F (stereo not given),8%,13%,8.95%,6%,-3%,-7.6%,3%,10%,-15.9%,1%,-4%,15.5%,-2%,-7%,-19.6%,18%,6%,17.4%
CS(=O)(=O)c1nc(Cl)c(Cl)c(C#N)c1Cl,50%,99% (active),98.3% (active),76% (active),99% (active),98.9% (active),66%,99% (active),99.2% (active),23%,99% (active),84.5% (active),88% (active),99% (active),99.2% (active),85% (active),99% (active),99% (active)
C/C(=N/O)c1cc([N+](=O)[O-])c(O)cc1O,-27%,70% (active),86.7% (active),-10%,76% (active),84.9% (active),-15%,80% (active),89.2% (active),-6%,44%,61.1%,-35%,76% (active),86.5% (active),-16%,80% (active),85.8% (active)
COc1cc(C2=N/C(=C\c3ccccc3O)C(=O)O2)cc(OC)c1OC,-23%,-22%,-9.9%,-8%,-21%,-27.1%,-15%,-6%,4.05%,0%,2%,8.7%,-20%,-23%,10.8%,-43%,-47%,0.65%
Cc1ccc(N2C(=O)C(C)SC23C(=O)Nc2ccc(Cl)cc23)cc1 (stereo not given),-8%,99% (active),98.5% (active),9%,99% (active),98.8% (active),-3%,98% (active),37.4%,0%,98% (active),97.8% (active),-8%,98% (active),98.8% (active),1%,99% (active),89% (active)
Cc1cc(C)c(C(=O)/C=C/C(=O)c2ccccc2)c(C)c1,86% (active),95% (active),62.4%,89% (active),96% (active),78.1% (active),85% (active),96% (active),90.6% (active),51%,95% (active),47.2%,89% (active),96% (active),96% (active),93% (active),96% (active),92.7% (active)
O=C(Cc1ccc2c(c1)OCO2)c1ccc(O)cc1O,6%,84% (active),97.4% (active),1%,93% (active),98.4% (active),9%,85% (active),96.7% (active),6%,84% (active),96.1% (active),10%,90% (active),97.2% (active),5%,88% (active),96.5% (active)
COc1ccc2c(c1)CCc1c-2ccc(C)c1CCC(=O)O,5%,99% (active),72.2% (active),21%,100% (active),63.8%,19%,99% (active),63.9%,-3%,99% (active),74.2% (active),10%,99% (active),60.2%,22%,100% (active),90% (active)
